Screening results (PubChem BioAssay)
WRN helicase inh-1 = qHTS for Inhibitors of WRN Helicase; Bifunctional 3'-5' exonuclease/ATP-dependent helicase WRN (Homo sapiens), Q14191; WRN helicase unwinding, fluorescent forked duplex, kinetic; Potency, µM (doses to about 114 µM), for the others: at the highest dose activity change, negative = inhibition, usual class: inhibitors; hit rate 0.46% among 360,000; further: on the % scale 0 is the no-effect control and ±100 the full control effect; nearly all actives have a fitted effect of over 55% in size
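Kinetic red-fluorescence monitoring (525/598 nm) tracks WRN helicase activity after 100 nM fluorophore-quencher forked duplex and 2 mM ATP are added to 20 nM enzyme pretreated 15 min at room temperature with compound.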
Pol eta inh-1 = qHTS for Inhibitors of Polymerase Eta | DNA polymerase eta (Homo sapiens), Q9Y253 | recombinant Pol eta, fluorescent DNA replication assay | hit rate 1.2% among 390,000 | Potency, µM (highest dose often 114 µM), for the others: at the highest dose activity change, negative = inhibition, actives largely listed as inhibitors | AID 588591, 2011; further: on the % scale 0 is the no-effect control and ±100 the full control effect
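Fluorescent replication assay: 50 nM final substrate added after a 15 min room-temperature compound preincubation with 10 nM enzyme. Signal taken at 0 min and again at 10 min.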
FEN1 inh-1 = qHTS Assay for the Inhibitors of Human Flap endonuclease 1 (FEN1); hit rate 0.35% among 390,000; Potency, µM (top dose mostly 114 µM), for inactives: at the top dose activity change, negative = inhibition, usual class: inhibitors; Recombinant FEN1 flap cleavage, fluorescence, 15 min; P39748; further: on the % scale 0 is the no-effect control and ±100 the full control effect; nearly all actives have a fitted effect of over 65% in size
Target sequence (P39748 whole entry, looked up): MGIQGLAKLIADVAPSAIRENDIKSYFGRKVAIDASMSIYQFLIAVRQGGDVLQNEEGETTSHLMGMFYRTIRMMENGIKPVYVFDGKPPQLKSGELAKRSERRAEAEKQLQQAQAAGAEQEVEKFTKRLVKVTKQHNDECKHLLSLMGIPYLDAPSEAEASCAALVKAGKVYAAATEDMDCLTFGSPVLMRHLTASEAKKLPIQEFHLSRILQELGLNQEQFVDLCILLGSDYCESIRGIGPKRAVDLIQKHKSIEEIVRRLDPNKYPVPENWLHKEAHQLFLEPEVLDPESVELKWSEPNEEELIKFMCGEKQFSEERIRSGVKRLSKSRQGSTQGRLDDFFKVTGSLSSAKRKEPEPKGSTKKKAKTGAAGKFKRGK
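Compounds are tested as a concentration series against 10 nM FEN1; after a 15 min room-temperature preincubation, 50 nM substrate starts cleavage, with plate reads at 0 and 15 min. Normalized responses are fitted by a Hill equation.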
POLI inh = qHTS for Inhibitors of Polymerase Iota. Pol iota fluorescent replication assay, 10 min. Potency, µM (top dose mostly 115 µM), for inactives: at the top dose activity, negative = inhibition, actives largely listed as inhibitors. hit rate 1% among 390,000. DNA polymerase iota (Homo sapiens), Q9UNA4
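Fluorescent replication assay read twice, at 0 min and 10 min after adding 50 nM (final) substrate. Enzyme (10 nM) and compounds were first incubated 15 min at room temperature; enzyme-free buffer wells were negative controls.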
Pol kappa inh-1 = qHTS for Inhibitors of Polymerase Kappa; purified Pol kappa, fluorescent DNA synthesis assay, 10 min; Potency, µM (titrated, usually from 107 µM), for inactives: at the highest dose activity, negative = inhibition, hits mostly inhibitors; hit rate 0.53% among 400,000; AID 588579, 2011; further: on the % scale 0 is the no-effect control and ±100 the full control effect
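Pol kappa 10 nM + cpd, 15 min RT; start w/ substrate 50 nM final; fluorescence kinetic read, 0 and 10 min. Neg ctrl: buffer, no enzyme.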
Pol beta inh = qHTS Assay for Inhibitors of DNA Polymerase Beta; P06746; Potency, µM (doses to about 114 µM), without a hit: at the top dose activity change, negative = inhibition, actives largely listed as inhibitors; AID 485314, 2010; hit rate 1.3% among 340,000; Pol beta primer extension/strand displacement, fluorescence kinetic; further: on the % scale 0 is the no-effect control and ±100 the full control effect
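Enzyme-only controls used 10 nM Pol beta; buffer lacking enzyme served as negative control. Compound preincubated 15 min, then 50 nM substrate added; 0 and 10 min reads at room temperature.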
PGK validate = qHTS for inhibitors of Phosphogylcerate Kinase: Hit Validation Screen. TbPGK coupled GAPDH assay, Kinase-Glo luminescence. shares compounds with Pol kappa inh-1. hit rate 79% among 500. Potency, µM (series often up to 57.5 µM), for inactives: at the top dose activity change, negative = inhibition, hits mostly inhibitors; further: on the % scale 0 is the no-effect control and ±100 the full control effect; nearly all actives have a fitted effect of over 65% in size
POLI cherry-pick = qHTS for Inhibitors of Polymerase Iota: Confirmatory Assay for Cherry-picked Compounds; shares compounds with Pol kappa inh-1; Pol iota primer extension, TAMRA/BHQ fluorescence; Potency, µM, hits mostly inhibitors; hit rate 77% among 1,500; AID 720496, 2013
Pol kappa inh-2 = qHTS for Inhibitors of Polymerase Kappa: Confirmatory Assay for Cherry-picked Compounds; shares compounds with Pol eta inh-1; purified Pol-kappa, fluorescent strand-displacement substrate; Potency, µM, hits mostly inhibitors; hit rate 76% among 920
Pol eta inh-2 = qHTS for Inhibitors of Polymerase Eta: Confirmatory Assay for Cherry-picked Compounds; shares compounds with Pol eta inh-1; Pol eta primer extension, TAMRA/BHQ fluorescence, 10 min; Potency, µM, usual class: inhibitors; hit rate 64% among 2,600
FEN1 inh-2 = qHTS Assay for the Inhibitors of FEN1: Confirmatory Assay for Cherry-picked Compounds. shares compounds with FEN1 inh-1. hit rate 79% among 880. Potency, µM, hits mostly inhibitors. FEN1 flap cleavage, TAMRA/BHQ2 fluorogenic DNA substrate; further: nearly all actives have a fitted effect of over 60% in size
WRN helicase inh-2 = qHTS for Inhibitors of WRN Helicase: Confirmatory Assay for Cherry-picked Compounds. hit rate 63% among 610. Potency, µM (titrated, usually from 57.1 µM), for the others: top-dose activity, negative = inhibition, usual class: inhibitors. AID 720497, 2013. WRN helicase DNA unwinding, fluorescence kinetic. shares compounds with WRN helicase inh-1; further: nearly all actives have a fitted effect of over 65% in size
TO DNA binding = qHTS for Inhibitors of WRN Helicase: Thiazole Orange DNA Binding Counterscreen | shares compounds with WRN helicase inh-1 | thiazole orange DNA binding displacement, fluorescence | Potency, µM (series often up to 57.1 µM), inactives show at the top dose activity change, negative = inhibition, actives largely listed as inhibitors | hit rate 10% among 610 | AID 720499, 2013;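 further: drop in dye fluorescence marks compound binding to DNA; on the % scale 0 is the no-effect control and ±100 the full control effect; nearly all actives have a fitted effect of over 60% in size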
BLM counter = qHTS for Inhibitors of WRN Helicase: BLM Helicase Counterscreen for WRN Inhibitors | AID 720503, 2013 | hit rate 60% among 610 | Potency, µM (series often up to 57.1 µM), for inactives: top-dose activity change, negative = inhibition, most hits filed as inhibitors | Recombinant BLM helicase DNA unwinding, red fluorescence | shares compounds with WRN helicase inh-1; further: nearly all actives have a fitted effect of over 60% in size
* hit, by the source's call; ? = inconclusive; nt = not tested or not shown; ! = not confirmed by another sample; [ ] = dose if it differs, or a comment. Most compounds without a hit are left out; they make up all but 2.4% or so of the library. The call rests on the fitted dose curve; in most records, active means well fitted curve in the direction sought with a large enough effect; inconclusive means small, poorly fitted or top-dose-only effect, or another doubt; inactive means no such curve, though single readings can be large; an effect the other way counts as inactive or inconclusive. Potency means the concentration at half of the fitted maximal effect.

SMILES | WRN helicase inh-1 | Pol eta inh-1 | FEN1 inh-1 | POLI inh | Pol kappa inh-1 | Pol beta inh | POLI cherry-pick | Pol eta inh-2 | FEN1 inh-2 | WRN helicase inh-2 | TO DNA binding | BLM counter | others
Cc1cccc(OCc2ccc(-c3nc(C#N)c(NCc4cccnc4)o3)o2)c1 | nt | -15% | -22% | 7% | 4% | 16% | nt | nt | nt | nt | nt | nt
CCOC(=O)c1c(C)oc2nc(C)nc(NCc3cccc(Cl)c3)c12 | nt | -11% | -14% | -1% | -2% | -7% | nt | nt | nt | nt | nt | nt
CSc1ncc2c(n1)-c1ccccc1N(Cc1ccc(Cl)cc1)S2(=O)=O | nt | -7% | -3% | 2% | -5% | 10% | nt | nt | nt | nt | nt | nt
Cn1c(N)c(C(=O)COC(=O)c2cc(-c3ccco3)nc3ccccc23)c(=O)n(C)c1=O | 28µM* | 7.9µM* | 40µM* | 7.1µM* | ? | 16µM* | 24* | 19* | 67* | nt | nt | nt
Nc1nc2c(s1)CCc1c-2cnn1-c1ccccc1 | -25% | 79µM* | 18µM* | 14µM* | -4% | ? | 24* | 67* | nt | 30µM* | -16% | 30µM*
NC[C@H](O)c1ccc(O)c(O)c1 | -6%[11.6 µM] | -4% | -12% | 4µM*! | 0.71µM*! | -3%[57.1 µM] | 1.5* | 1.9* | 34* | nt | nt | nt
